Results as given in PubChem BioAssay (EPA / NIEHS).
Inconclusive results are not listed. Calls of active or inactive are those of the source. Rule for the calls, unless noted: active = hit-call score of the fitted dose curve at least 0.9, where 1 is the maximum; inconclusive = response in the unintended direction; inactive = score below 0.9.

Experiments:
[1] = Tanguay_ZF_120hpf_OTIC_legacy: (Legacy) Oregon State University Tanguay Lab 120 Hour Post-fertilization zebrafish Assay for Otic Vesicle Malformation (AID 2283639)
In short: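 Wild-type zebrafish larvae, whole-embryo exposure from early stage to 120 hpf at 28C. Binary brightfield scoring of otic vesicle morphology, fitted in the positive direction against the DMSO baseline.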

[2] = Tanguay_ZF_120hpf_PE_legacy: (Legacy) Oregon State University Tanguay Lab 120 Hour Post-fertilization zebrafish Assay for Pericardial Edema (AID 2283640);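 for AC50: potency for increased incidence of pericardial edema versus DMSO baseline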
In short: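 Scoring was binary, by brightfield microscopy at 120 hpf, and skipped where mortality occurred. Wild-type embryos were kept under sealed, foil-covered static exposure at 28C in 0.64% (vol/vol) DMSO.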

[3] = Tanguay_ZF_120hpf_BRAI_legacy: (Legacy) Oregon State University Tanguay Lab 120 Hour Post-fertilization zebrafish Assay for Brain Malformation (AID 2283641)
In short: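 Binary brightfield scoring of brain malformation at 120 hpf in Tropical 5D larvae held under static exposure at 28C (0.64% v/v DMSO), non-mortality endpoints skipped if dead. Positive control: 5uM trimethyltin chloride; fit versus DMSO.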

[4] = Tanguay_ZF_120hpf_SOMI_legacy: (Legacy) Oregon State University Tanguay Lab 120 Hour Post-fertilization zebrafish Assay for Somite Malformation (AID 2283647)
In short: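 Binary somite-defect scoring at 120 hpf, omitted for embryos that died, in wild-type (Tropical 5D) zebrafish with chorion removed by pronase at 4 hpf; static exposure began 6 hpf, single embryos per well, 28C, 0.64% DMSO; fitted positive versus DMSO.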

[5] = Tanguay_ZF_120hpf_PFIN_legacy: (Legacy) Oregon State University Tanguay Lab 120 Hour Post-fertilization zebrafish Assay for Pectoral Fin Malformation (AID 2283648);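 note: each larva judged yes or no for fin defect by brightfield with dead larvae skipped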
In short: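 Scoring of pectoral fin malformation was binary, made at 120 hpf on larvae exposed statically from 6 hpf after enzymatic chorion removal. Activity was fitted upward relative to DMSO controls at 0.64% (vol/vol).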

[6] = Tanguay_ZF_120hpf_CFIN_legacy: (Legacy) Oregon State University Tanguay Lab 120 Hour Post-fertilization zebrafish Assay for Caudal Fin Malformation (AID 2283649)
In short: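 Binary brightfield scoring of caudal fin defects at 120 hpf after static, light-shielded exposure at 28C from 6 hpf. Tropical 5D embryos, chorion removed with pronase at 4 hpf, final DMSO 0.64%.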

[7] = Tanguay_ZF_120hpf_CIRC_legacy: (Legacy) Oregon State University Tanguay Lab 120 Hour Post-fertilization zebrafish Assay for Circulatory Malformation (AID 2283651)
In short: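 Binary circulatory-malformation call at 120 hpf via brightfield imaging, relative to DMSO controls. Embryos (5D strain, chorion removed) received static, light-shielded exposure at 28C.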

[8] = Tanguay_ZF_120hpf_SWIM_legacy: (Legacy) Oregon State University Tanguay Lab 120 Hour Post-fertilization zebrafish Assay for Swim Bladder Malformation (AID 2283654);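 note: swim bladder malformation in each larva scored yes or no under brightfield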
In short: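 Static waterborne exposure of single dechorionated Tropical 5D zebrafish embryos, 6–120 hpf, 28C, 0.64% DMSO final. Read-out: swim bladder malformation, present/absent, relative to DMSO negative control; trimethyltin chloride 5uM served as positive control.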

[9] = Tanguay_ZF_120hpf_PIG_legacy: (Legacy) Oregon State University Tanguay Lab 120 Hour Post-fertilization zebrafish Assay for Pigmentation Malformation (AID 2283650)
In short: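 Endpoint is incidence of abnormal pigmentation at 120 hpf in dechorionated 5D zebrafish exposed singly from 6 hpf at 28C, DMSO vehicle at 0.64%. Embryos dying by 24 or 120 hpf are excluded from scoring.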

[10] = read-out: solute carrier (SLC22A6), SLC22A6 (gene 9356); experiment: LTEA_HepaRG_SLC22A6: Life Technologies and Expression Analysis (LTEA) Assay for solute carrier (SLC22A6) using HepaRG (AID 2283653; active = hit-call score of the fitted dose curve at least 0.9, where 1 is the maximum; inactive = score below 0.9); settings: mRNA level, 48 h; actives raise or lower the signal
Procedure: LTEA_HepaRG is a cell based, multiplexed-readout assay that uses HepaRG, a human liver cell line, with measurements taken at 48 hours after chemical dosing on a 96-well plate.LTEA_HepaRG_SLC22A6 is one of 102 assay component(s) measured in the LTEA HepaRG cell culture assay. It is a marker of NR mediated transport.Data from the assay component LTEA_HepaRG_SLC22A6 was analyzed into 1 endpoint. This assay endpoint, LTEA_HepaRG_SLC22A6, was analyzed with bidirectional fitting relative to DMSO as the negative control and baseline of activity. Using a type of inducible reporter, measures of mRNA induction for gain or loss-of-signal activity can be used to understand regulation of transcription factor activity. To generalize the intended target to other relatable targets, this assay endpoint is annotated to the transporter intended target family, where the subfamily is organic anion transporter.
A total of 1060 chemcials from the ToxCast library were tested in eight-point concentration-response experiments. Cell culture and cytotoxicity assays were conducted at Thermo Fisher Scientific's Custom Services facility (Madison, WI). A single lot of human HepaRG cells (Thermo Fisher Scientific, Frederick, MD) was used for the cell culture experiments. 96-well format collagen type I coated plates of human HepaRG cells were prepared using established methods. Briefly, cryopreserved HepaRG cells were thawed, plated at a density of approximately 100,000 cells/well in HepaRG Thaw, Plate, and General Purpose media (HPRG770, Thermo Fisher Scientific), and incubated for 48 hours. 0.5% DMSO was selected as vehicle control to balance the requisite need of DMSO in HepaRG cultures to maintain differentiation (for example, baseline metabolism, proportions of hepatocytes vs. cholangiocytes), while enabling further hepatic receptor pathway activation (for example, PXR and CAR) in response to chemical exposure. 48 hours after plating, the culture medium was replaced with HepaRG Serum-Free Incudtion Media. Cells were exposed to each test chemical in duplicate and maintained in CO2 incubators for another 48 hours. Chemical plates were thawed to room temperature and 200x concentrations of treatment groups were prepared. 8-point conentration-reponse curves were made with the highest exposure at 100 uM, followed by half-log dilutions, all in 0.5% DMSO. Each test plate contained variouse controls, induction positive controls (1mM phenobarbital), cytotoxicity positive controls ([…] aflatoxin B1), vehicle controls (0.5% DMSO), and total lysis controls (0.5% DMSO). Cell morphology images were taken using an Essen IncuCyte FLR automated microscope, with six 96-well plates imaged in about 24 minutes. Images were captured and exported and JPEG files. Spent culture media was transfered to black-well plates for the LDH assay, and remaining media was sorted at -80 C for later use. Cells were treated with RLT buffer and frozen until shipped for gene expression analysis. Total RNA was isolated from the cell suspension in 75 uL of Buffer RLT (Qiagen, Germantown, MD 20874) by Quintiles/Expression Analysis (Durham, NC) using a custom isolation procedure. Total RNA from each plate well was transferred to a preamplification plate. Fluidigm's 96.96 Dynamic ArrayTM (Fluidigm, Amsterdam, the Netherlands) technology was used for gene expression analyses by quantitative reverse transcription polymerase chain reaction (qRT-PCR, performed by Quintiles/Expression Analysis, Durham, NC)89. […]

Measured: AC50

ClC1=C(Cl)[C@]2(Cl)[C@@H]3[C@H]4C[C@H]([C@@H]5O[C@H]45)[C@@H]3[C@@]1(Cl)C2(Cl)Cl
active: [2] 39 µM | [3] 66.7 µM | [4] 65.6 µM | [6] 66.1 µM
inactive: [1] | [5] | [7] | [8]

CO/C=C(/C(=O)OC)c1ccccc1COc1cccc(C(F)(F)F)n1
active: [1] 12.7 µM | [2] 2.43 µM | [3] 3.77 µM | [4] 18.1 µM | [5] 5.66 µM | [6] 9.15 µM | [7] 9.76 µM | [8] 14.5 µM

O=C(N[C@H]1CN2CCC1CC2)c1cc2ccoc2cn1
not listed: [10]
inactive: all other assays above

O=S(=O)(O)C(F)(F)C(F)(F)C(F)(F)C(F)(F)C(F)(F)C(F)(F)F
inactive: [1] | [4] | [5] | [7] | [8]
active: [3] 14.9 µM

CCCCCCOC(=O)c1ccccc1C(=O)OCCCCCC
inactive: [2] | [3] | [4] | [5] | [7]

Oc1ccc(Cl)cc1Cl
inactive: [1] | [2] | [4] | [5] | [6] | [8]

O=S(=O)(O)C(F)(F)C(F)(F)C(F)(F)C(F)(F)F
inactive: [8]

CCCN(CCC)N=O
inactive: [2] | [4] | [5] | [6] | [7] | [8]

O=C(NC(=O)c1cc(F)c(F)cc1Cl)Nc1cc(F)ccc1N1CCC(C(=O)O)CC1
not listed: [3] | [9] | [10]
inactive: all other assays above

CCCCCCCCCc1ccc(O)cc1
inactive: [1] | [2] | [4] | [6] | [10] | [8]

ClC(Cl)=C(c1ccc(Cl)cc1)c1ccc(Cl)cc1
not listed: [1] | [9] | [10]
inactive: all other assays above

C[C@]12CCC(=O)C=C1CC[C@@H]1[C@@H]2CC[C@@]2(C)[C@H]1CC[C@]2(C)O
inactive: [1] | [3] | [4] | [6] | [7] | [8]

Clc1ccc(C(c2ccccc2Cl)C(Cl)(Cl)Cl)cc1 (stereo unspecified)
not listed: [4] | [9] | [10]
inactive: all other assays above

CCCCCCCCCC[N+](C)(C)CCCCCCCCCC
not listed: [4] | [9] | [10]
inactive: all other assays above

CC(c1ccc(O)cc1)(c1ccc(O)cc1)c1ccc(O)cc1
not listed: [2] | [9] | [10]
inactive: all other assays above

Clc1ccc(Cl)cc1
inactive: [1] | [2] | [4] | [6] | [7] | [10]

Cc1cccc(C)c1N
inactive: [2] | [6] | [7] | [8]

CCSC(=O)N(CC)C1CCCCC1
not listed: [2] | [9] | [10]
inactive: all other assays above

C1CC2OC2CC1C1CO1 (stereo unspecified)
not listed: [2] | [3] | [10]
inactive: all other assays above

c1ccc(-c2ccccc2)cc1
inactive: [1] | [2] | [4] | [5] | [9] | [8]

Cc1cc(O)ccc1Cl
inactive: [1] | [2] | [5] | [6] | [7]

Oc1ccc(C(c2ccc(O)cc2)(C(F)(F)F)C(F)(F)F)cc1
inactive: [3] | [7] | [8]
active: [1] 51.7 µM | [2] 37.7 µM | [5] 53.3 µM | [6] 54 µM

CC#Cc1cc(C)nc(Nc2ccccc2)n1
not listed: [1] | [2] | [10]
inactive: all other assays above

c1cc2ccc3cccc4ccc(c1)c2c34
not listed: [4] | [5] | [10]
inactive: all other assays above

C[C@]12CCC(=O)C=C1CC[C@@H]1[C@@H]2CC[C@]2(C)C(=O)CC[C@@H]12
active: [2] 36.3 µM | [3] 49.8 µM | [5] 35.1 µM | [6] 40.4 µM | [9] 43.9 µM
inactive: [4] | [7] | [8]

Clc1ccc(C(Cl)(Cl)Cl)cc1
inactive: [2] | [4] | [9] | [8]

CCOC(=O)C(O)(c1ccc(Cl)cc1)c1ccc(Cl)cc1
inactive: [1] | [2] | [3] | [5] | [6] | [8]

O=C(O)C(F)(F)C(F)(F)C(F)(F)C(F)(F)C(F)(F)F
not listed: [4] | [9] | [10]
inactive: all other assays above

CCC(C)(c1ccc(O)cc1)c1ccc(O)cc1
inactive: [6]
active: [2] 43.4 µM | [3] 50.6 µM | [4] 46.4 µM | [5] 44.7 µM | [7] 42.7 µM | [8] 43.1 µM

CC(C)(c1ccccc1)c1ccc(O)cc1
inactive: [1] | [2] | [4] | [6] | [7] | [8]

COc1ccc(O)c(C(C)(C)C)c1
inactive: [2] | [3] | [4] | [5] | [6] | [8]

CN(C)c1nc(=O)n(C2CCCCC2)c(=O)n1C
inactive: [1] | [2] | [3] | [6] | [7]

COS(=O)(=O)OC
not listed: [3] | [6] | [9]
inactive: all other assays above

O=C(O)C(F)(F)C(F)(F)C(F)(F)C(F)(F)C(F)(F)C(F)(F)C(F)(F)C(F)(F)C(F)(F)F
not listed: [2] | [5] | [9]
inactive: all other assays above

CC(C)(O)C(=O)Nc1ccc([N+](=O)[O-])c(C(F)(F)F)c1
active: [2] 23.2 µM
inactive: [3] | [4] | [5] | [7] | [8]
